Among all 65,000 compounds or so, about 2,100 (3.2%) showed an effect of 50% or more. The median lay at about -52%. The sample as a whole holds a higher share of strong results than the screen did.

This assay concerns Plasmodium falciparum. Put plainly: Screen against P. falciparum Asexual Blood Stage (ABS), at 5uM. It is filed as functional, Dd2. To be noted: tested at 5 uM.
In the case of `O=C(CCN1CCOC(C(F)(F)F)C1)NCc1cccc(Cl)c1` (configuration not stated), the INHIBITION is recorded as -53.515%.
Consider `COc1ccc(CNCC2CNc3cc(C)nn3C2)cn1` (configuration not stated), for which the INHIBITION is on record as -171%.
For the compound `COCc1nn(CC2CC2)c2c1CN(Cc1ccco1)CC2`, the INHIBITION is -53.2%.
Regarding `Cc1nc(C)c(C(=O)N2Cc3ccccc3OCC2Cn2ccnc2)s1` (configuration not stated), the INHIBITION was found to be -22.8%.
With `Cn1ccnc1SCCNC1CCN(c2ncccn2)CC1`, the INHIBITION turned out to be -11.4%.
For `c1ccc(CN2CCCn3nnc(Cn4cccc4)c3C2)nc1`, the INHIBITION is on record as -33.7%.
On to `CC(=O)N(Cc1ncc(C(C)C)o1)C1CCN(CCC#N)C1` (configuration not stated), for which the INHIBITION stood at 57%.
Regarding `Clc1cccc(-n2cnnn2)c1N1CCCCC1`, the INHIBITION is -48.1%.
Consider `Cn1ccnc1CN1CCCCC1c1nc(-c2ccccc2)no1` (configuration not stated), for which the INHIBITION is on record as -149%.
For `OCCN1CCc2[nH]nc(C(c3ccccc3)c3ccccc3)c2C1` the value was 61.7%.
For `CN1CCN(c2ccc(Cl)cc2NC(=O)c2ccco2)CC1` the value was 42%; for `COc1cc(Cl)cc(CN2CCCC(N3CCCC3)C2)c1OC` (configuration not stated), 64.1%; for `O=C(CCN1CCCCC1c1cc2ccccc2[nH]1)N1CCOCC1` (configuration not stated), 39.3%.
Take `O=C(NCCc1cccs1)[C@]12COC[C@H]1CN(Cc1ccncc1)C2`: the INHIBITION was -31%.
Take `CSC1=Nc2c(cnn2-c2ccc(C)cc2)C2=NCCCN12`: the INHIBITION is given as 53.5%.
Consider `CCCS(=O)(=O)N1C[C@@H]2CN(Cc3cnn(C)c3)CCO[C@@H]2C1`, for which the INHIBITION turned out to be -67.3%.
For `Cc1ccc(CNC2CCN(CCc3ccncc3)CC2)s1` the value was -1.43%; for `CC(=O)N1CCC(Oc2ccc(Cl)cc2C(=O)N2CCCO2)CC1`, -31%.
For `Cc1cccc(CNC(C)c2ccc(OCC(=O)NC3CC3)cc2)c1` (configuration not stated) the value was -21%.
Take `Cn1cc(CN2CCCC23CCN(c2nc4ccccc4s2)CC3)cn1`: the INHIBITION stood at 51.7%.
For `O=C(c1ccc(=O)[nH]n1)N1CCCC1C1CCCC1` (configuration not stated) the value was -148%; for `COc1ccc(-n2ccc(CNCc3ccc(OC)c(O)c3)n2)cc1`, -17.9%; for `O=C1N(Cc2cccc(F)c2)CCC12CCCN(c1ncc(F)cn1)C2` (configuration not stated), -95.8%.
Regarding `CC(C)(C)c1nnc(CN2CCCC(Cn3cncn3)C2)o1` (configuration not stated), the INHIBITION is on record as -204%.
Consider `Cc1noc(Cl)c1CCC(=O)N1CCN(c2ccccc2)CC1`, for which the INHIBITION worked out at 53%.
In the case of `COc1ccc(-c2ccnc(C3CCNCC3)c2)cc1` it was 30.9%.
As to `O=C(CCN1C[C@H]2CC[C@@H]1C2)N1CCN(c2cccc(Cl)c2)C(=O)C1`, the INHIBITION is -40%.
In the case of `CN(CCN1CCOC1=O)CC(=O)Nc1ccc(Cl)c(C(F)(F)F)c1` it was -56.7%; in that of `OC(c1ccccn1)C1CCN(Cc2cc3n(n2)CCNC3)CC1` (configuration not stated), -27.2%.
Regarding `CN(C)CCN(Cc1ccc(Cl)cc1)C(=O)c1ccncc1`, the INHIBITION is listed as 53.1%.
For `Cc1cccc(C(C(=O)NC(C)(C)CN2CCOCC2)N(C)C)c1` (configuration not stated), the INHIBITION is 32%.
Turning to `COCCN(Cc1sccc1C)C(=O)C1CCCN(C(N)=O)C1` (configuration not stated), the INHIBITION is reported as -75.6%.
In the case of `CC(C)(C)NS(=O)(=O)c1ccccc1CNCc1ccccc1`, the INHIBITION came to 43.3%.
As for `Cc1noc(C)c1CCC(=O)N1CCCN(Cc2cccs2)CC1`, the INHIBITION is -63%.
`CCS(=O)(=O)N1CCCN(CCCOC)CC1`: the INHIBITION is on record as -97.9%.
For `Cc1nn(C)c(Cl)c1C1CCCN1CC(=O)NCc1ccco1` (configuration not stated), the INHIBITION is -24.5%.
For `CC(C)(C)c1nnnn1CC(=O)N(CCC#N)c1ccccc1` the value was -55.4%; for `CCS(=O)(=O)N1CCC2(CC1)CN(c1ccsc1)C(=O)CO2`, -0.697%; for `CCNC(=O)C1CCCN(C(=O)Nc2ccc3c(c2)CCCN3C)C1` (configuration not stated), 13.1%.
As for `CCc1cnc(N2C[C@@H]3C[C@H](C(=O)NCC(C)C)[C@H](C2)O3)nc1`, the INHIBITION is -47.5%.
For `Cc1csc2c(N3CCC(NCCCC4CCOC4)CC3)ncnc12` (configuration not stated) the value was -85.3%; for `Cc1cc(C[C@@H]2CCC[C@H]2NCc2cccc(F)c2F)on1`, -58.5%; for `COc1ccc(C2CCCN2C(=O)NCCn2ccnc2)cc1` (configuration not stated), 59.1%.
`CCc1ccccc1OCC(=O)Nc1ccnc(OCCN(C)C)c1`: the INHIBITION is reported as 59.7%.
For `Cc1cc(-c2cnc(N3CCC(C(N)=O)CC3)nc2C(C)C)on1` the value was -7.12%; for `COCC1CC2(CCN(C(C)=O)CC2)CN1Cc1csc(C)n1` (configuration not stated), -7.46%.
Take `COc1ccc(CN2CCC(C(N)=O)CC2)cc1SC(F)(F)F`: the INHIBITION came out at 63.5%.
For `CC(c1nc(-c2ccccc2)no1)N1CCc2c(ncn2C2CC2)C1` (configuration not stated), the INHIBITION is -19.5%.
Take `CN(C)S(=O)(=O)N1CCC(Oc2cccnn2)CC1`: the INHIBITION is on record as -57.2%.
In the case of `COc1ccccc1S(=O)(=O)N1CC(N(C)C)Cc2ccccc21` (configuration not stated) it was 64.1%.
For the compound `CCN(CC)CCn1cnc(-c2ccccc2)c1-c1ncc[nH]1`, the INHIBITION is -46.8%.
In the case of `O=C(O)c1cc(-c2ccncc2F)cc(S(=O)(=O)N2CCCCCC2)c1` it was -154%.

The values above are taken from ChEMBL document CHEMBL4513216, “Probing the Open Global Health Chemical Diversity Library for Multistage-Active Starting Points for Next-Generation Antimalarials” (ACS Infect Dis, 2020).
